From PubChem BioAssay
A number with no mark means an inactive call. How the calls were made is not given here.

assay: inhibitors of hydroxyurea-induced Chk1 phosphorylation, primary screen, imaging, HeLa, phospho-Chk1 antibody, percent positive cells (AID 1186); conditions: hydroxyurea-induced phospho-Chk1 immunofluorescence imaging, higher = more signal

**Q.** For `CC(C)C[C@@H]1NC(=O)[C@@]23C(=O)N[C@@H](Cc4ccccc4)C2[C@H](C)[C@@]2(C)O[C@H]2C3/C=C/C/C=C\CNC(=O)[C@@H]2CCCN2C1=O` (stereo partly specified), which z-score is on record?
**A.** -0.118

**Q.** Which z-score does the source give for `[N-]=[N+]=NCc1ccccc1[C@H]1OC(c2ccc(OCCCO)cc2)=N[C@@]1(Cc1ccccc1)C(N)=O` here?
**A.** -0.441

**Q.** With `CCOC(=O)C1=CC[C@@H](c2ccccc2)N(S(=O)(=O)c2ccc(C)cc2)[C@H]1C=C(C)C` as the compound, how does the z-score read?
**A.** 0.213

**Q.** Which z-score does the source give for `CCCCC(=C=CC[C@H](O)c1cccc(OCCO)c1)C[C@H](O)COCc1ccccc1` here?
**A.** -0.0835

**Q.** With `CN(C)C(=O)[C@]1(Cc2ccccc2N=[N+]=[N-])N=C(c2ccc(OCCCO)cc2)O[C@@H]1c1ccccc1CN=[N+]=[N-]` as the compound, how does the z-score read?
**A.** -0.191

**Q.** With `COC(=O)[C@@]1(Cc2ccccc2)[C@H]2c3cc(C(=O)N(C)C)n(Cc4ccccn4)c3C[C@H]2CN1C(=O)c1ccccc1` as the compound, how does the z-score read?
**A.** 0.545

**Q.** For `COC(=O)[C@]1(Cc2ccccc2CN=[N+]=[N-])N=C(c2ccc(OCCCO)cc2)O[C@@H]1c1ccccc1CN=[N+]=[N-]`, which z-score is on record?
**A.** -0.716

**Q.** For `C=CCN1C(=O)[C@@]2(O[C@@H](CCn3cc([C@H](O)c4ccccc4)nn3)[C@H]([Si](C)(C)c3ccc(OC)cc3)[C@H]2C)c2cc(NC(=O)c3ccc(OC)cc3)ccc21`, which z-score is on record?
**A.** 0.24

**Q.** Which z-score does the source give for `CCCC[C@@H](O)C1=C(COc2ccccc2)Cn2c(=O)n(-c3ccccc3)c(=O)n2[C@H]1CO` here?
**A.** -0.532

**Q.** Which z-score does the source give for `CC[C@@H]1[C@@H]2C3C(=O)N(CC)C(=O)C3CC(=O)[C@@H]2[C@H](c2ccc(C)cc2)N1S(=O)(=O)c1ccc(C)cc1` (stereo partly specified) here?
**A.** -1.51

**Q.** With `COc1ccc([Si](C)(C)[C@@H]2[C@@H](CC(=O)N3Cc4ccccc4C[C@H]3CO)O[C@]3(C(=O)N(Cc4cccc(N5CCCCC5=O)c4)c4ccccc43)[C@H]2C)cc1` as the compound, how does the z-score read?
**A.** -0.559

assay: inhibitors of hydroxyurea-induced Chk1 phosphorylation, primary screen, imaging, HeLa, phospho-Chk1 nuclear intensity (AID 1187); conditions: hydroxyurea-induced phospho-Chk1 immunofluorescence imaging, higher = more signal; further: test concentration not given here

**Q.** With `Cc1cc(C)c(C(O)C2C=CC3C(=O)N(c4ccccc4)C(=O)C3N2Nc2ccccc2)c(C)c1` (stereo unspecified) as the compound, how does the z-score read?
**A.** 0.41

**Q.** Which z-score does the source give for `CC(C)NC(=O)[C@@]1(Cc2ccccc2I)c2ccccc2C(=O)N(Cc2ccccc2C(F)(F)F)[C@H]1c1ccc(CO)cc1` here?
**A.** 0.0078

**Q.** With `COc1ccc(CCNC(=O)[C@@H]2c3ccccc3C(=O)N(Cc3ccccc3)[C@H]2c2ccc(CO)cc2)cc1` as the compound, how does the z-score read?
**A.** -1.38

**Q.** Which z-score does the source give for `COC(=O)C(CC#Cc1ccc2c(c1)[C@]1(C(=O)N2)[C@H](c2ccccc2OCCO)N2[C@H](c3ccccc3)[C@H](c3ccccc3)OC(=O)[C@H]2[C@@H]1C(=O)Nc1nc2ccccc2s1)C(=O)OC` here?
**A.** -0.269

**Q.** Which z-score does the source give for `C=CCN1C(=O)[C@@]2(O[C@@H](CCO)[C@H]([Si](C)(C)c3ccc(OC)cc3)[C@H]2C)c2cc(NC(=O)[C@H](C)O)ccc21` here?
**A.** 0.18

**Q.** For `O=C(O)[C@]1(CCS(=O)(=O)c2ccccc2)N=C(c2ccc(OCCCO)cc2)O[C@@H]1c1ccccc1`, which z-score is on record?
**A.** 0.06

**Q.** With `CC1=C2[C@@H](CCc3ccccc3)OB(O)C[C@@H]2[C@@H]2C(=O)C=CC(=O)[C@@H]2C1` as the compound, how does the z-score read?
**A.** 1.1

**Q.** With `CN(C)C(=O)[C@@]1(CCC(=O)OC(C)(C)C)COC(c2ccc(OCCCO)cc2)=N1` as the compound, how does the z-score read?
**A.** 0.337

**Q.** With `COCCOC(=O)N1C(=O)[C@@]2(c3cc(C#CCC(C(=O)OC)C(=O)OC)ccc31)[C@H](C(=O)N1CCCCCCC1)[C@H]1C(=O)O[C@H](c3ccccc3)[C@H](c3ccccc3)N1[C@@H]2c1ccc(O)cc1` as the compound, how does the z-score read?
**A.** -0.367

**Q.** Which z-score does the source give for `COc1ccc([Si](C)(C)[C@@H]2[C@@H](CCO)O[C@]3(C(=O)N(Cc4ccccc4)c4ccc(N5CCCCC5=O)cc43)[C@H]2C)cc1` here?
**A.** -1.73

**Q.** For `Cc1ccc(N2C(=O)c3ccccc3[C@](C)(C(=O)NC(C)C)[C@@H]2c2ccc(CO)cc2)nc1`, which z-score is on record?
**A.** 0.205

**Q.** For `COC(=O)[C@]1(Cc2ccccc2N=[N+]=[N-])N=C(c2ccc(OCCCO)cc2)O[C@@H]1c1ccccc1`, which z-score is on record?
**A.** -1.26

**Q.** With `C=CC[C@]1(C(=O)NCC(O)CO)N=C(c2ccc(OCCCO)cc2)O[C@H]1c1ccccc1N=[N+]=[N-]` (stereo partly specified) as the compound, how does the z-score read?
**A.** -0.236

**Q.** For `C=C(/C(=C/C[C@@H](OC(C)=O)c1ccccc1OCCO)c1cnc2ccccc2c1)C(C)C`, which z-score is on record?
**A.** 0.0715

**Q.** Which z-score does the source give for `CCN(CC)c1ccc(N2CC=CC34O[C@@H]5/C=C\CCCOC(=O)C5[C@H]3C(=O)N(CCCCCCO)[C@@H]4C2=O)cc1` (stereo partly specified) here?
**A.** 1.02

**Q.** For `COCCCNC(=O)[C@@]1(Cc2ccccc2N=[N+]=[N-])N=C(c2ccc(OCCCO)cc2)O[C@H]1c1ccccc1CN=[N+]=[N-]`, which z-score is on record?
**A.** 0.446

**Q.** For `COc1ccccc1CN1C(=O)c2ccccc2[C@@]2(Cc3ccccc3N(C3CC3)C2=O)[C@@H]1c1ccc(CO)cc1`, which z-score is on record?
**A.** 0.491

**Q.** Which z-score does the source give for `COC(=O)C(CC#Cc1ccc2c(c1)[C@]1(C(=O)N2)[C@H](c2ccc(OCCO)cc2)N2[C@H](c3ccccc3)[C@H](c3ccccc3)OC(=O)[C@H]2[C@@H]1C(=O)O)C(=O)OC` here?
**A.** 0.436

**Q.** For `CC(C)CCC[C@@H](C)[C@H]1CC[C@@]2(C)C3=C(CC[C@]12C)[C@@]1(C)CC[C@H](OC(=O)C(C)(C)C)C(C)(C)C1CC3` (stereo partly specified), which z-score is on record?
**A.** -1.89

**Q.** Which z-score does the source give for `COCCCNC(=O)[C@@]1(C)c2ccccc2C(=O)N(c2ccc(C)cn2)[C@H]1c1ccc(CO)cc1` here?
**A.** 0.554

**Q.** With `O=C1O[C@@H](c2ccccc2)[C@@H](c2ccccc2)N2[C@@H](c3ccc(O)cc3)[C@]3(C(=O)Nc4ccc(C#CC5(O)CCCCCC5)cc43)[C@@H](C(=O)N3CCN(c4ncccn4)CC3)[C@H]12` as the compound, how does the z-score read?
**A.** -0.624

**Q.** With `COC(=O)C(CC#Cc1ccc2c(c1)[C@]1(C(=O)N2)[C@H](c2ccc(O)cc2)N2[C@H](c3ccccc3)[C@H](c3ccccc3)OC(=O)[C@H]2[C@@H]1C(=O)O)C(=O)OC` as the compound, how does the z-score read?
**A.** -0.31

**Q.** With `C=CC[C@@]1(C(=O)NCCN2CCOCC2)N=C(c2ccc(OCCCO)cc2)O[C@@H]1c1ccccc1` as the compound, how does the z-score read?
**A.** 0.0737

**Q.** With `NC(=O)[C@H]1[C@@H]2C(=O)O[C@@H](c3ccccc3)[C@@H](c3ccccc3)N2[C@@H](c2ccc(O)cc2)[C@]12C(=O)Nc1ccc(C#CC3(O)CCCCCC3)cc12` as the compound, how does the z-score read?
**A.** 0.301

**Q.** With `CC(C)C[C@@H]1NC(=O)[C@@]23C(=O)N[C@@H](Cc4ccccc4)C2[C@H](C)[C@@]2(C)O[C@H]2C3/C=C/C/C=C\CNC(=O)[C@@H]2CCCN2C1=O` (stereo partly specified) as the compound, how does the z-score read?
**A.** 0.275

**Q.** Which z-score does the source give for `[N-]=[N+]=NCc1ccccc1[C@H]1OC(c2ccc(OCCCO)cc2)=N[C@@]1(Cc1ccccc1)C(N)=O` here?
**A.** -0.189

**Q.** Which z-score does the source give for `CCOC(=O)C1=CC[C@@H](c2ccccc2)N(S(=O)(=O)c2ccc(C)cc2)[C@H]1C=C(C)C` here?
**A.** 0.0493

**Q.** For `CCCCC(=C=CC[C@H](O)c1cccc(OCCO)c1)C[C@H](O)COCc1ccccc1`, which z-score is on record?
**A.** 0.0554

**Q.** Which z-score does the source give for `CN(C)C(=O)[C@]1(Cc2ccccc2N=[N+]=[N-])N=C(c2ccc(OCCCO)cc2)O[C@@H]1c1ccccc1CN=[N+]=[N-]` here?
**A.** 0.269

**Q.** Which z-score does the source give for `COC(=O)[C@@]1(Cc2ccccc2)[C@H]2c3cc(C(=O)N(C)C)n(Cc4ccccn4)c3C[C@H]2CN1C(=O)c1ccccc1` here?
**A.** 0.295

**Q.** With `COC(=O)[C@]1(Cc2ccccc2CN=[N+]=[N-])N=C(c2ccc(OCCCO)cc2)O[C@@H]1c1ccccc1CN=[N+]=[N-]` as the compound, how does the z-score read?
**A.** -0.601

**Q.** With `C=CCN1C(=O)[C@@]2(O[C@@H](CCn3cc([C@H](O)c4ccccc4)nn3)[C@H]([Si](C)(C)c3ccc(OC)cc3)[C@H]2C)c2cc(NC(=O)c3ccc(OC)cc3)ccc21` as the compound, how does the z-score read?
**A.** -0.338

**Q.** With `CCCC[C@@H](O)C1=C(COc2ccccc2)Cn2c(=O)n(-c3ccccc3)c(=O)n2[C@H]1CO` as the compound, how does the z-score read?
**A.** 0.347

**Q.** With `CC[C@@H]1[C@@H]2C3C(=O)N(CC)C(=O)C3CC(=O)[C@@H]2[C@H](c2ccc(C)cc2)N1S(=O)(=O)c1ccc(C)cc1` (stereo partly specified) as the compound, how does the z-score read?
**A.** -1.33

**Q.** For `COc1ccc([Si](C)(C)[C@@H]2[C@@H](CC(=O)N3Cc4ccccc4C[C@H]3CO)O[C@]3(C(=O)N(Cc4cccc(N5CCCCC5=O)c4)c4ccccc43)[C@H]2C)cc1`, which z-score is on record?
**A.** -0.304
